# Screening results: PubChem BioAssay, National Center for Advancing Translational Sciences (NCATS)
# This is a sample that favours compounds with a hit; in the whole collection about 6.5% have one here.
# HCMV inh = blocks human cytomegalovirus replication. HFF cells, HCMV-luciferase reporter, 72 h; stronger effect = lower value. activity change, negative = inhibition, % at 57.5 µM. actives 4.5% (n = 410,000); in the data active means activity change below about -60%; inconclusive means no clear call, values can overlap the other calls; inactive means above about -39%
#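 After 16 h attachment at 37C, HFF cells received test compound and HCMV-luciferase (1 PFU/cell); reporter luminescence read 72 h later, data normalized against buffer-only and known inhibitor Salinomycin.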
# FMDV antiviral = blocks foot and mouth disease virus | FMDV antiviral cell-based qHTS | Potency, µM (doses to about 57.9 µM), actives largely listed as inhibitors | actives 1.2% (n = 410,000) | AID 1159524; calls by dose curve; tested in HEK293T cells; further: read-out not given here; nearly all actives have a fitted effect of over 45% in size
# VACV mCherry inh = inhibitors of vaccinia virus infection (mCherry reporter signal). Vaccinia virus mCherry reporter infection, fluorescence. Potency, µM (highest dose often 36.5 µM), most hits filed as inhibitors. actives 0.63% (n = 310,000); calls by dose curve; tested in A549 cells; further: nearly all actives have a fitted effect of over 35% in size
# MARV entry inh = blocks Marburg virus binding to or entry into cells | actives 1.8% (n = 300,000) | Marburg virus pseudotyped entry inhibition, cell reporter | AID 540276 | Potency, µM (top dose mostly 37.8 µM), actives largely listed as inhibitors; calls by dose curve; tested in HEK293 cells
# LASV entry inh = blocks Lassa virus binding to or entry into cells; Lassa virus pseudotype entry inhibition, cell reporter; Potency, µM (top dose mostly 37.9 µM), actives largely listed as inhibitors; actives 1.2% (n = 300,000); calls by dose curve; tested in HEK293 cells; further: nearly all actives have a fitted effect of over 50% in size
# Vaccinia Venus = inhibitors of vaccinia virus (Venus reporter); Vaccinia virus Venus reporter expression, fluorescence; Potency, µM (highest dose often 36.5 µM), hits mostly inhibitors; actives 0.46% (n = 330,000); AID 720580; calls by dose curve; tested in A549 cells; further: nearly all actives have a fitted effect of over 30% in size
# A number is an active result; n = inactive; u = inconclusive; x = not tested or not shown; + = active, no number; ! = a repeat was not active; [ ] = remark or other dose.
SMILES,HCMV inh,FMDV antiviral,VACV mCherry inh,MARV entry inh,LASV entry inh,Vaccinia Venus
Cc1ccc(-c2cn(-c3ccc(OC(F)F)cc3)c3[n+]2CCCCC3)cc1,-89,n,n,n,u,n
CCSc1nnc(NC(=O)NCC(F)(F)F)s1,n,n,n[1.46 µM],n,n,n
NC(=O)COC(=O)CC(c1ccccc1)c1ccccc1,n,n,n,n,n,n
O=C(C1=C[C@@H](c2ccc(Br)cc2)C[C@@H](OCCCCO)O1)N1CCN(Cc2ccccc2)CC1,-94,u,u,x,x,u
NC(c1csc(Nc2ncccn2)n1)C1CCCCC1 (centres undefined),n,n,n,x,x,u
COc1ccc(OC)c(C2=NOC(C(=O)Nc3cc(C)nn3-c3ccccc3)C2)c1 (centres undefined),n,n,+,n,n,u
Cc1cccc(OCc2nnc(SCC(=O)N(C)C3CCCCC3)o2)c1,n,n,n,n,n,n
O=C1[C@H](Oc2ccccc2)[C@@H](c2ccccc2)N1c1ccncc1,n,16µM,n,x,x,u
Cc1c(C(=O)NCC(C)(C)N2CCOCC2)cnn1-c1ncc2c(n1)-c1ccccc1CCC2,x,n,n,x,x,n
O=C(Nc1cccc(S(=O)(=O)c2cccc(NC(=O)c3ccco3)c2)c1)c1ccco1,-69,35µM,n,u,u,n
CSc1ccc(C2NC(=O)CCC2[N+](=O)[O-])cc1 (centres undefined),u,n,x,x,x,x
COc1cc(OC)c(-c2cc(C(=O)NCc3ccc(F)cc3)c3c(-c4ccccc4)[nH]nc3n2)cc1OC,-93,n,u,x,u,n
COc1ccc2nc(-c3ccccc3)nc(C3CCCCC3)c2c1,n,n,n,x,x,n
Cc1nc2cccnc2n1-c1cccc(C(=O)NCCc2ccc(Cl)cc2)c1,u,u,n,x,n,n
CC1(C)C(=O)NC2=C1C(=O)C(=O)c1ccccc12,x,14µM,x,x,x,x
CCN(CC)c1ccc(/C=C2\NC(=O)NC2=O)cc1,n,n,n,n,n,n
O=[N+]([O-])c1ccccc1/C=C/C=N/n1c(-c2cc(-c3ccccc3)n[nH]2)n[nH]c1=S,n,n,n,n,n,n
CC(C)CN1C(=O)CSCC1(C)C(=O)Nc1ccc2c(c1)OCCO2 (centres undefined),n,n,n,x,x,n
S=C(Nc1ccc(Oc2ccccc2)cc1)NC1CCCC1,n,n,n,n,n,n
O=C(NCc1cccnc1)c1cc(C2CCCCN2C(=O)CCCc2ccccc2)on1 (centres undefined),n,n,n,x,x,n
CCCNC(=O)Cn1c(=O)/c(=C/c2ccc(-c3ccc([N+](=O)[O-])cc3)o2)s/c1=C\C(=O)C(C)(C)C,-96,n,u,u,n,n
Cc1cc(C)nc(/N=C(\N)Nc2ccccc2-c2ccccc2)n1,u,18µM,u,u,n,n
Cc1ccc(NC(=O)C2CCCN2S(=O)(=O)c2ccc3nc(-c4ccccc4)[nH]c3c2)cc1F (centres undefined),-84,u,n,x,u,n
C(=NCc1ccccc1)N1c2ccccc2-n2cccc2C1CCc1ccccc1 (centres undefined),n,x,x,x,x,x
Cc1nnc(N/N=C/c2ccc(Br)cc2)n1N,n,n,x,x,x,x
SMILES,HCMV inh,FMDV antiviral,VACV mCherry inh,MARV entry inh,LASV entry inh,Vaccinia Venus
COc1ccc(S(=O)(=O)NN(C)C)cc1N(C)S(=O)(=O)c1ccc(Cl)cc1,-64,n,n,n,n,n
COc1cc2sc3cc(NCc4ccc5c(c4)OCO5)ccc3c(=O)c2cc1OC,n,n,u,x,x,u
Cn1nc(C(F)(F)F)c2cc(NC(=O)OCc3ccc(F)cc3)sc21,n,u,u,n,n,n
CCC(=O)NC(c1cccc([N+](=O)[O-])c1)c1c(OC(C)=O)ccc2ccccc12 (centres undefined),n,u,x,u,u,n
Cc1occc1C(=O)NCCCCNC(=O)c1ccoc1C,-98.2,n,x,n,n,x
COc1ccccc1/C=C\C=N\n1c(-c2ccc(Cl)cc2)n[nH]c1=S,u,n,n,n,10µM,n
O=C(c1ccc(-c2cc(O)c3ncccc3c2)cc1)N1CCNCC1,n,n,x,x,x,x
CS(=O)(=O)c1ccc(Sc2nc3ccccc3s2)c([N+](=O)[O-])c1,x,35µM,u,11µM,u,u
Cc1cccc(N2CCN(C(=O)c3ccc4c(c3)NC(=O)C(CSCc3cccc(F)c3)N4)CC2C)c1 (centres undefined),-83,n,x,x,x,x
CCOC(=O)c1cnc(-n2nc(C)cc2C)nc1NCCc1ccccc1,-92,u,u,u,n,u
CN(C)S(=O)(=O)N1CCC(Oc2ccc(C(=O)NCC(C)(C)CO)cc2)CC1,-64,n,n,n,n,n
Cc1nn(CC(=O)NC(=O)c2ccccc2)c(C)c1[N+](=O)[O-],n,n,x,x,x,x
COc1ccc(OC)c(NC(=O)c2nnn(CC(=O)Nc3ccc(C(C)C)cc3)c2N)c1,-63,n,n[7.34 µM],x,u,n[7.34 µM]
COc1ccccc1/C=C/C(=O)OCC(=O)c1c(N)n(C)c(=O)n(C)c1=O,n,n,n,0.89µM,n,n
COc1ccc(N2Cc3ccc(OC)c(OC)c3C2=O)cc1,n,n,x,x,x,x
CC(C)c1ccc(Nc2nc(Nc3ccc(Cl)cc3)nc(N3CCOCC3)n2)cc1,x,x,n,x,x,n
C[C@H](CO)N1C[C@H](C)[C@H](CN(C)S(C)(=O)=O)OCc2cnnn2CCCC1=O,n,n,n,x,x,n
COCCCNc1ncnc2c1sc1nc(-c3ccco3)c3c(c12)CC(C)(C)OC3,n,n,n,n,u,n
COCCNC(=O)C1CCCN(C(=O)c2cc(C)n(C(C)(C)C)n2)CC1 (centres undefined),n,n,n,x,x,n
CCOc1ccc(CNC(=O)c2cc3cc(S(=O)(=O)N4CCCCC4)ccc3n2C)cc1,-68.1,u,n,x,u,n
O=C(Nc1nc2ccccc2[nH]1)c1ccc(Cl)cc1,n,n,n,u,2.51µM,n
O=C(Nc1cccc([N+](=O)[O-])c1)c1ccc([N+](=O)[O-])o1,-87,u,n,x,x,u
CCCc1nc2ccccc2c(=O)n1/N=C/c1ccccc1O,u,n,10µM,u,u,u
CCOC(=O)c1c(C)[nH]c(C)c1S(=O)(=O)N1CCN(c2cc(Cl)ccc2C)CC1,-90,n,n,x,n,n
C[C@@H]1COc2cc(Br)ccc2S(=O)(=O)N1,x,x,x,x,n,x
SMILES,HCMV inh,FMDV antiviral,VACV mCherry inh,MARV entry inh,LASV entry inh,Vaccinia Venus
C/C(Cn1nnc([N+](=O)[O-])n1)=N\NC(=O)c1ccccc1,n,x,u,u,n,12.6µM
CCc1ccc(NC(=O)Nc2ccc3c(c2)N(C)C(=O)CS3)cc1,-69.4,n,n,x,x,n
CC(=O)O[C@@H]1C[C@H]2C(C)(C)C(=O)C=C[C@]2(C)[C@H]2CC[C@@]3(C)[C@H](c4ccoc4)OC(=O)[C@H]4O[C@]43[C@@]21C,-79,16µM,7.9µM,u,18µM,u
OC1(c2ccc(Cl)cc2)CCN(Cc2c[nH]c3ccccc23)CC1,u,n,n,2.82µM,u,n
CCc1ccc(NC(=O)[C@@H](NC(=O)[C@@H]2Cc3ccccc3CN2)C(C)CC)cc1 (some centres undefined),x,n,x,x,x,x
COc1ccc(NC(=O)/C(Cl)=C(/Cl)S(=O)(=O)Cc2ccc(C)cc2)cn1,x,22µM,x,4.5µM,14µM,14µM
CSc1nc(C(=O)NCc2nc(-c3cccc(NC(=O)c4ccccn4)c3)oc2C)cs1,x,n,n,x,x,n
Cc1c(OCC(=O)NCCCN2CCCC2=O)ccc2c3c(c(=O)oc12)CCCC3,+,n,x,x,x,x
OCC1(CC2CCCCO2)CCN(Cc2cccc(O)c2)CC1 (centres undefined),n,n,x,x,x,x
COc1ccc(-c2cc(NC=O)c3ncc(-c4cc(OC)c(OC)c(OC)c4)n3c2)cc1,-80.7,n,u,x,x,u
